Measurements published in PubChem BioAssay AID588475 (Sanford-Burnham Center for Chemical Genomics, 2011).
About 2,100 (0.6%) of roughly 350,000 compounds were called active. Many of the other results were omitted from the sample, so actives are more common in it than they were. Unmarked numbers belong to inactive results.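 How the source made its calls: active means inhibition of the ligand-induced calcium signal above about 50% at the single tested concentration (limit read from the data); inactive means the rest.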

Test: blockers of CRF-evoked CRF-R2/CRF-BP calcium response – cell-based, HEK293, calcium dye fluorescence, uHTS, primary screen (AID 588475)
Settings: CRF-induced calcium fluorescence, at 11.8 µM, active compounds read high
In the case of `CCn1c(SCC(=O)NC2CC2)nnc1-c1ccccc1OC`, the inhibition is reported as 18.7%.
In the case of `O=[N+]([O-])c1cc(Br)c(O)c(/C=N/Nc2nc3ccccc3s2)c1`, the inhibition is reported as 67.2% (active).
With `O=C(Nc1cccn(Cc2c(Cl)cccc2Cl)c1=O)c1ccc(Cl)cc1` the inhibition was -7%.
With `CCOc1cc(C2C(C(=O)OC)=CN(C3CCCC3)C=C2C(=O)OC)cc(Br)c1O` the inhibition was 50.2% (active).
`COc1ccc(/C=C2/CCCc3ccccc3C2=O)cc1` showed an inhibition of 4.03%.
With `O=C1c2ccccc2-c2ncnc3c(N4CCOCC4)cc(N4CCOCC4)c1c23` the inhibition was 54% (active).
In the case of `O=C(C1CC(=O)N(c2ccc(Br)cc2)C1)N1CCCC1` (configuration not stated), the inhibition is reported as 76.7% (active).
Compound `O=C(Cc1cccs1)N/N=C/c1ccc(OCc2ccccc2)cc1` has an inhibition of -49.7%.
Compound `Cc1nc2sc(C(c3ccco3)N3CCC4(CC3)OCCO4)c(O)n2n1` (configuration not stated) has an inhibition of 11.4%.
For `COc1ccc(-c2ccc(CCC(=O)O)n2NC(=O)c2ccc(C(C)(C)C)cc2)cc1`, the inhibition was 7.59%.
With `CCS(=O)(=O)C1=NSC2=NC(=O)/C(=C\c3cc(C)n(-c4cccc(OC)c4)c3C)C(=N)N21` the inhibition was 81.8% (active).
`COc1ccc(S(=O)(=O)N2CCOCC2)cc1NC(=O)COc1ccccc1` gave an inhibition of 12.8%.
Work on `CN(C)/C(=N\OC(=O)c1ccccc1)c1nonc1N` yielded an inhibition of 28.8%.
With `CCCCCCCCCCCC(=O)O` the inhibition was 16.1%.
With `COc1cc(CNCc2cccs2)cc(Br)c1OC` the inhibition was 4.12%.
For `Cn1nc(N)c2ncc(C(Cl)(Cl)Cl)nc21`, the inhibition was 73.4% (active).
In the case of `CCNC(=O)COC(=O)CCNC(=O)c1cccc(C)c1`, the inhibition is reported as 3.93%.
With `CN(C)C(=O)c1nc2ccc(Cl)cn2c1CNCc1cccc(OC(F)(F)F)c1` the inhibition was 21%.
Compound `O=C1N=C(N2CCc3ccccc3C2)S/C1=C\c1ccc(O)cc1` has an inhibition of 16.8%.
For `CCc1c(C)nc(N)n2c(SCC(=O)NC3CCCCC3)nnc12`, the inhibition was -4.43%.
Compound `CN(C)S(=O)(=O)c1cccc(NC(=S)N/N=C/C(=O)c2ccccc2)c1` has an inhibition of 3.21%.
With `COc1cccc(OC)c1C(=O)N1CCN(Cc2ccccc2F)CC1` the inhibition was 24.1%.
Compound `COCCN1CCn2c(nc3cc(NS(C)(=O)=O)ccc32)C1` has an inhibition of -7.04%.
Work on `COc1ccc(S(=O)(=O)N2CCN(C(=O)c3cccs3)CC2)cc1OC` yielded an inhibition of 22.7%.
In the case of `CCCCn1c(N)c(N(CCC(C)C)C(=O)COC(=O)c2ccc(CC)cc2)c(=O)[nH]c1=O`, the inhibition is reported as -14.7%.
Work on `N=C1C(c2nc3ccccc3s2)=C(O)CN1NC(=O)c1ccc([N+](=O)[O-])cc1` yielded an inhibition of 18.1%.
For `NC1=NC(=O)S/C1=C\c1ccc(O)cc1`, the inhibition was 51% (active).
`Cc1ccc(S(=O)(=O)NC(=O)c2cccc(C)c2)cc1` showed an inhibition of -9.88%.
In the case of `O=C(Nc1ccccc1N1CCOCC1)c1ccncc1`, the inhibition is reported as 4.16%.
For `Cc1cc(C)nc(NC2=NCC(=O)N2c2ccc(Cl)cc2)n1`, the inhibition was 10.7%.
`O=C(COC(=O)c1ccc(N2CCCC2=O)cc1)c1ccc(OC(F)F)cc1` gave an inhibition of 4.33%.
For `CN1CCN(CC(=O)C23CC4CC(CC(C4)C2)C3)CC1`, the inhibition was 7.99%.
`CNC(=O)C[C@H]1C(=O)N(Cc2ccccc2)C[C@@H]1CSC` gave an inhibition of -10.7%.
Compound `CCOC(=O)N1CCN(S(=O)(=O)c2cc3c(cc2C)NC(=O)CO3)CC1` has an inhibition of -1.54%.
With `COc1ccc(CCNC(=O)C2CCN(c3nn4c(=O)cc(C)nc4s3)CC2)cc1OC` the inhibition was -3.66%.
With `COc1ccc(CCNC(=O)c2nnc(CS(=O)(=O)c3ccccc3)o2)cc1OC` the inhibition was -36.1%.
For `CCOC(=O)/C(C#N)=C\c1c(C)cc(C)c(COC(C)=O)c1C`, the inhibition was 3.93%.
Work on `O=C(NCCC1=CCCCC1)c1ccc(-n2cncn2)cc1` yielded an inhibition of -5.9%.
Work on `Cc1ccc(C(=O)Nc2ncccc2C)cc1S(=O)(=O)N1CCOCC1` yielded an inhibition of -0.48%.
`Cc1onc(-c2c(F)cccc2Cl)c1C(=O)N(C)CC(=O)Nc1cccc(F)c1` gave an inhibition of 5.08%.
For `CCOC(=O)Cn1c2c(c(-c3ccccc3OC)cc1=O)CCCC2`, the inhibition was 57.5% (active).
With `CN(C)c1ccc(C=C2C(=O)OC3(CCCC3)OC2=O)cc1` the inhibition was 66.8% (active).
`O=C(CN(c1cccc(Cl)c1)S(=O)(=O)c1ccccc1)NN=C1CCCC1` showed an inhibition of -7.21%.
`Cc1nn(-c2ccccc2)c(Cl)c1/C=N/NC(=O)c1nn(C)cc1[N+](=O)[O-]` gave an inhibition of 15.5%.
With `O=C(NNc1c2ccccc2nc2ccccc12)c1cc2ccccc2cc1O` the inhibition was 53.2% (active).
With `CC(C)CCOc1ccc(C(=O)Nc2cc(S(=O)(=O)N3CCOCC3)ccc2N2CCOCC2)cc1` the inhibition was 19.1%.
In the case of `CN(CC(=O)Nc1cccc(F)c1)C(=O)CC1CCCC1`, the inhibition is reported as -9.75%.
For `COCC(C)n1c(SCC(=O)NC2CCCCC2C)nc2ccccc2c1=O` (configuration not stated), the inhibition was 6.09%.
`Cc1cccc(N2Cc3ccccc3C2=NC(=O)c2ccc(Cl)nc2)c1` showed an inhibition of -4.54%.
For `CCOC(=O)N1CCN(C(=O)Cn2cnc3ccccc3c2=O)CC1`, the inhibition was 72.2% (active).
With `O=C1c2ccccc2C2=Nc3ccccc3SC(c3ccccc3F)C12` (configuration not stated) the inhibition was -94.9%.
Compound `O=C(N[C@@H]1C/C=C\C[C@@H](CC(=O)N(CCO)Cc2ccccc2)C(=O)N[C@H](Cc2ccccc2)COC1=O)OCC1c2ccccc2-c2ccccc21` has an inhibition of 1.02%.
Compound `S=c1[nH]nc(-c2ccc(Cl)cc2)n1CC1CCCO1` (configuration not stated) has an inhibition of 19%.
`COc1ccc(Cl)cc1C(=O)OCC(=O)NCc1cccs1` gave an inhibition of -4.93%.
In the case of `O=C(O)CC(SCC(=O)Nc1ccc(Br)cc1)C(=O)O` (configuration not stated), the inhibition is reported as 57.3% (active).
In the case of `Cc1oc2c(c1C(=O)N1CCOCC1)C(=O)c1ccccc1C2=O`, the inhibition is reported as 3.77%.
In the case of `COC(=O)c1ccc(CSc2nc3ccccc3c(=O)n2-c2cccc(OC)c2)o1`, the inhibition is reported as 76.5% (active).
For `Cc1cc(=O)oc2c(C(=O)c3ccccc3)c(OCC(N)=O)ccc12`, the inhibition was 21.9%.
With `O=C1/C(=C/c2ccc(F)cc2)SC(=S)N1CCCC(=O)N1CCCCC1CCO` (configuration not stated) the inhibition was -17.3%.
Compound `Cc1cccc(N2CCN(C(C)C(=O)N3CCc4ccccc43)CC2)c1C` (configuration not stated) has an inhibition of -7.95%.
Compound `CC(CO)(CO)NC(=O)c1ccc(=O)[nH]n1` has an inhibition of 2.66%.
For `COc1ccc([N+](=O)[O-])cc1N(CC(O)Cn1nnc2ccccc21)S(=O)(=O)c1ccc(C)cc1` (configuration not stated), the inhibition was 67.3% (active).
In the case of `Cc1cc(C)cc(C(=O)NC(CC(N)=O)c2ccc(N3CCC(N4CCCCC4)CC3)c([N+](=O)[O-])c2)c1` (configuration not stated), the inhibition is reported as 14.9%.
For `CCOC(=O)C1=NNC2(c3ccc(Cl)cc3)C(=O)N(c3cc(C)cc(C)c3)C(=O)C12` (configuration not stated), the inhibition was 17.3%.
In the case of `CCn1c(SCC(=O)NC2CC2)nnc1-c1ccncc1`, the inhibition is reported as 52% (active).
With `COc1ccc(S(=O)(=O)N2CCOCC2)cc1NC(=O)CC1CC2CCC1C2` (configuration not stated) the inhibition was 80.4% (active).
In the case of `O=C(NNS(=O)(=O)c1ccc(F)cc1)c1ccc([N+](=O)[O-])cc1Cl`, the inhibition is reported as 0.78%.
For `O=C(Nc1ccc(Br)cc1)c1cc(S(=O)(=O)Nc2ccccn2)ccc1Cl`, the inhibition was -2.82%.
`COc1ccccc1C(=O)Nc1ccc(C)c(S(=O)(=O)N2CCCCC2)c1` showed an inhibition of -0.27%.
In the case of `O=C(Nc1cc(-c2ccccc2)nn1-c1ccccc1F)c1ccc([N+](=O)[O-])cc1`, the inhibition is reported as -5.97%.
In the case of `Cc1cc(C)c2c(=O)[nH]c(SCC(=O)Nc3ccc(Br)cc3)nc2n1`, the inhibition is reported as -6.59%.
`CN(C(=O)CCNC(=O)Cn1ccc2ccccc2c1=O)c1ccc(Br)cc1` showed an inhibition of 1.39%.
Work on `NC(N)=N/N=C/c1ccc(OCc2ccc(Cl)cc2Cl)cc1` yielded an inhibition of -68.7%.
In the case of `Cc1cccc(OC(C)C(=O)N2CCc3ccccc3C2)c1` (configuration not stated), the inhibition is reported as 16.6%.
In the case of `CC1CCN(C(=O)/C(=C\c2ccccc2)NC(=O)c2ccccc2)CC1`, the inhibition is reported as 8.16%.
For `COC(=O)C(NC(=O)c1ccc(OC)cc1)(Nc1ncc(S(=O)(=O)c2ccc([N+](=O)[O-])cc2)s1)C(F)(F)F` (configuration not stated), the inhibition was 72.6% (active).
In the case of `O=C(NC1CC1)C1CCCN(C(=O)NC2CCCCC2)C1` (configuration not stated), the inhibition is reported as 1.71%.
`Cc1cnc(C(=O)N2CCCC(N3CCN(c4ccccc4F)CC3)C2)cn1` (configuration not stated) gave an inhibition of 14.5%.
In the case of `Cc1ccsc1/C=N/NC(=O)Cc1cc(=O)[nH][nH]1`, the inhibition is reported as 14.1%.
In the case of `CCCCOC(=O)c1ccc(NC(c2ccc(C)cc2)P(=O)(OC)OC)cc1` (configuration not stated), the inhibition is reported as 102% (active).
With `COc1ccc(S(=O)(=O)N2CCOCC2)cc1NC(=O)CSc1cc(C)ccc1C` the inhibition was 1.57%.
With `Cc1ccc(NS(=O)(=O)c2ccc(C(C)C)cc2)cc1S(=O)(=O)N1CCOCC1` the inhibition was -10.7%.
`O=C(N[C@H]1C/C=C\C(c2ccc(F)cc2)N(Cc2ccccc2)C(=O)C1)OCC1c2ccccc2-c2ccccc21` (some centres not stated) gave an inhibition of -13.4%.
With `CCOc1ccc(N(CC(=O)Nc2ccccc2F)S(=O)(=O)c2c(C)[nH]c(=O)[nH]c2=O)cc1` the inhibition was -6.15%.
`CN1CN(C)c2ccc([N+](=O)[O-])c3cccc1c23` showed an inhibition of 4.39%.
With `Cc1ccc(C)c(S(=O)(=O)N2CC(=O)Nc3ccccc32)c1` the inhibition was -4.23%.
`O=C(O)c1cc([N+](=O)[O-])c(Nc2cccc3ccccc23)c([N+](=O)[O-])c1` showed an inhibition of 42.1%.
`O=C(Nc1ccc(S(=O)(=O)Nc2nccs2)cc1)c1cccc(S(=O)(=O)N2CCOCC2)c1` gave an inhibition of -0.01%.
`Cc1cccc(CSc2nnc(C)c(=O)n2N)c1` gave an inhibition of 18.4%.
Compound `CN(C)CCCN(Cc1cc2cc3c(cc2[nH]c1=O)OCCO3)C(=O)NC1CCCCC1` has an inhibition of -6.7%.
Compound `COc1cc(C)nc(N2CCCC(C(=O)NCC(C)C)C2)n1` (configuration not stated) has an inhibition of -9.18%.
Compound `Cc1ccc(NC(=O)NC2CCCCC2)cc1S(=O)(=O)N1CCOCC1` has an inhibition of 5.45%.
